aSyn 5UTR act: Activators via SNCA 5'UTR binding, MLPCN; alpha-synuclein 5'UTR reporter, activators screen; activity score, % (tested at 7.5 µM), hits read low; 7.1% of 300,000 active; in the data active means activity score below about -60%
A number is an active result; i = inactive. These entries were drawn from the full list.

SMILES	aSyn 5UTR act
CSc1ncccc1C(=O)OCc1ccccc1F	-62.4
CCC(C(=O)O/N=C(\N)c1cccc(C)c1)c1ccccc1 (configuration not stated)	-87.9
S=C(N/N=C/c1ccccc1Cl)Nc1ccccc1	-106
Cc1cc(Cl)c2oc(C(=O)N(C)Cc3ccon3)c(C)c2c1	-104.3
O=[N+]([O-])c1ccccc1/C=N/N1CCN(c2ccccn2)CC1	-79
CS(=O)(=O)N1N=C(c2ccc3nccnc3c2)CC1c1ccccc1 (configuration not stated)	-79
COc1ccc(NC(=O)c2cc3ccccc3o2)cn1	-215.8
O=C(Nc1ccc2c(c1)oc1ccccc12)c1ccc2c(c1)OCO2	-232.7
C(=N\Nc1nc2ccccc2[nH]1)/c1ccccc1	-175
Cc1ccc(CNc2ccc3c(c2)ncn3C)cc1	-170
O=C(Nc1cc2c(ccc3ccccc32)oc1=O)C1CCCCC1	-62
COC(=O)CSc1nc2cc(C)ccc2cc1C#N	-189.5
CC(=O)c1cccc(NC(=O)NCc2ccccn2)c1	-166.9
Cc1cccc(NC(=O)c2ccc(OC3CSC3)cc2)c1	-177.2
O=C(/C=C/Nc1ccc(Oc2ccccc2Cl)cc1)c1ccco1	-183.8
CC(=O)c1cccc(OCc2cc(C(=O)N3C[C@H]4CC[C@H]3C4)no2)c1	-134
Cc1ccc(NC(=O)c2cnccn2)c(Br)c1	-87.3
CS(=O)(=O)c1nc(-c2cccs2)cc(C(F)(F)F)n1	-89.9
N#Cc1c(NC(=O)CSc2ncn[nH]2)sc2c1CCCC2	i
COc1ccc(C(O)(CC(C)C)C(CN2CCOCC2)c2ccccc2)cc1 (configuration not stated)	i
N#Cc1cc2c(N)c(C(=O)Nc3ccccc3)sc2nc1N	-124
O=C(Nc1cccc(F)c1)N1CC=C(c2ccc(Cl)cc2)CC1	-110
O=C(Nc1cccc([N+](=O)[O-])c1)C(=O)N1CCCCC1	-151
COc1cc2c(c(OC)c1OC)-c1ccc(OC)c(=O)cc1[C@@H](NC(C)=O)CC2	i
Cc1c(/C(O)=C2\C(=O)C(=O)N(CCN(C)C)C2c2cccs2)cnn1-c1ccccc1 (configuration not stated)	-88
SMILES	aSyn 5UTR act
O=C(Nc1ccc2[nH]c(=S)sc2c1)c1ccccc1	-138.4
O=C(NC1=NCCS1)c1ccc(Cl)c(Cl)c1	-101.4
COc1ccccc1C(=O)Nc1nc2ccccc2[nH]1	i
CC(=O)Nc1ccc(/C=C/c2noc(-c3ccccc3O)n2)cc1	-163.4
O=C(Cc1ccccc1)c1ccc(Cl)cc1	-73
CN(C)c1ccc(-c2nc3cc(N)ccc3o2)cc1	i
O=C(Nc1cccc([N+](=O)[O-])c1)c1ccc(CN2CCOCC2)cc1	-124
Cn1c(C(=O)Nc2ccc3c(c2)OCCO3)cc2sccc21	-87
CC(C)CC(=O)NC(c1cccs1)c1ccc2cccnc2c1O (configuration not stated)	i
COCCN(C(=O)c1ccccc1F)c1nnc(-c2ccc(OC)cc2)s1	-73

Screening results from PubChem.
